Data: PubChem BioAssay
Records with an inconclusive call do not appear. Activity calls are given as the source filed them. Cut-off read from the data, not from the text of the source, unless noted: active = inhibition above about 30%; inactive = the rest.

Legend:
[1] = Her2 expression decrease, cell viability multiplex – SKBR3 breast tumor cells, AlphaScreen, ATP viability, primary screen (AID 461;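 active = Her2 level under about 52% in both replicate screens, with viability over 70% of control, limit read from the data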;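 for Her2 level: lower value means less Her2 protein in the cells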;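 for viability: percent of carrier control wells set as 100% viability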); settings: SKBR3 Her2 protein level, 18-24 h, measured here: SKBR3 viability, ATP luminescence, at 10 µM
[2] = molecular target: Receptor tyrosine-protein kinase erbB-2 (Homo sapiens) (UniProt P04626); assay: as above; settings: 18-24 h, at 10 µM, stronger effect = lower value
Sequence of Receptor tyrosine-protein kinase erbB-2 (Homo sapiens) (P04626 whole entry, looked up): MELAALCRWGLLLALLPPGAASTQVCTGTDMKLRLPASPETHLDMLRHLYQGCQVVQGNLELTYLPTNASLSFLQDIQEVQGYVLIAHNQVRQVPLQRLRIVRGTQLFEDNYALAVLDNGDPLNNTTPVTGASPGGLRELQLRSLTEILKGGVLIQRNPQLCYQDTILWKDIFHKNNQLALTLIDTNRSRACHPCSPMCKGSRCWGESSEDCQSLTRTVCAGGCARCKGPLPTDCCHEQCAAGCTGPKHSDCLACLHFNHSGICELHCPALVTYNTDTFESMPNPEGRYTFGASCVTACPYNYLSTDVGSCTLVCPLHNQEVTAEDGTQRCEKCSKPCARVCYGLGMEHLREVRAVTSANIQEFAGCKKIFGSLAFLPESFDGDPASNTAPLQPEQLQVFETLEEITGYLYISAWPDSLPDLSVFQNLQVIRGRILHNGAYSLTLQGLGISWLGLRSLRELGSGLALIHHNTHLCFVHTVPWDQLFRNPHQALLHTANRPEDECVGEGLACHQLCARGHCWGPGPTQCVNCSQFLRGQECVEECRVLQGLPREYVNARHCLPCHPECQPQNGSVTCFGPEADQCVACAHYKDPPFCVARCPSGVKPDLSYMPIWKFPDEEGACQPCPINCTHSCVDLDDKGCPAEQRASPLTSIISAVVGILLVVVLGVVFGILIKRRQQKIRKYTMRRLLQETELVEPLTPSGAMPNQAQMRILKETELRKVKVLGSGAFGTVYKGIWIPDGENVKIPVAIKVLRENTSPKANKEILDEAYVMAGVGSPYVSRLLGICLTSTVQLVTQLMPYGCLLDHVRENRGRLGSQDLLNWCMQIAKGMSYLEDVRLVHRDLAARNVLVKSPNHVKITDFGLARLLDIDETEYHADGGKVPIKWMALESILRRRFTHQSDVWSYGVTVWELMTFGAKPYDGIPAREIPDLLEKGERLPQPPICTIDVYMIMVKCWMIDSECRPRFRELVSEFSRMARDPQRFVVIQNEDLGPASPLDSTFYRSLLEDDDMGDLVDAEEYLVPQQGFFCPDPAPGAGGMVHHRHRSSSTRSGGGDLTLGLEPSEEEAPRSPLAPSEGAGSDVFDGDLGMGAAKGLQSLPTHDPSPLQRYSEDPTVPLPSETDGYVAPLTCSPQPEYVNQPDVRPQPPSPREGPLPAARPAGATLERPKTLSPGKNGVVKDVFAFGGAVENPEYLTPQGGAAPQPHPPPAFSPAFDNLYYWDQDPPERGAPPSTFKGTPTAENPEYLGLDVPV

[3] = reduced viability of SK-BR-3 breast cancer cells – cell-based, 24 h, human, pilot screen (AID 572;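 active = viability at or below 10% of carrier control in both of two separate runs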;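 note: compound exposure lasted between 18 and 24 h rather than exactly 24 h; 100% = carrier-treated control wells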); settings: SK-BR-3 viability, CellTiter-Glo luminescence, at 10 µM, stronger effect = lower value
[4] = HUVEC growth inhibition – cell-based, human, primary screen (AID 575;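 active = viability at or below 30% in both replicate assays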;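 note: 100% = median of untreated cell wells with 0.1% DMSO on each plate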); settings: HUVEC proliferation, CellTiter-Glo luminescence, 72 h; at 10 µM; stronger effect = lower value
[5] = H69AR cell proliferation blockers – human, duplicate replicates, primary screen (AID 580;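 active = viability at or under a set limit in both replicates, limit being median viability minus 3 SD, cut at about 48% in these data, passing the limit was not always enough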;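 note: 100% = mean luminescence of untreated wells and 0% = no signal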); settings: H69AR lung tumor cells viability, ATP luminescence, 72 h; at 10 µM; stronger effect = lower value
[6] = MRP1 drug-resistance reversers in H69AR cells – cell-based, doxorubicin co-treatment, pilot screen (AID 601;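 active = viability loss from added drug above about 55%, and viability with drug at most 40%, in both replicates, limit read from the data, passing the limit was not always enough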); settings: CellTiter-Glo, 72 h, at 10 µM; for differential viability (reversal): stronger effect = higher value
[7] = yeast transport mutant growth inhibition pilot in 384-well plates, post-Golgi transport modulator project (AID 636; in the data active = inhibition above about 31%); settings: absorbance 615 nm, about 18 h, stronger effect = higher value
[8] = growth suppression of yeast trafficking mutant, preliminary HTS, modulators of trafficking downstream of Golgi apparatus project, 1536-format plate, OD 615 nm (AID 637); settings: yeast transport mutant growth, absorbance 615 nm, 18 h; stronger effect = higher value
[9] = S. cerevisiae growth inhibition in permissive medium (OD615), pilot counter-assay for S. cerevisiae lifespan shortening project, permissive growth control (AID 705;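 active = growth inhibition above 25% in both replicates, a cutoff set 3 SD above the mean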); settings: OD615, 24 h, at 10 µM, stronger effect = higher value
[10] = S. cerevisiae growth inhibition in restrictive medium, OD615, pilot screen, restrictive growth control, yeast lifespan reduction project (AID 706;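 active = growth inhibition above a set limit, 3 SD over mean compound inhibition, in both replicates, cut at about 43% in these data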;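 note: modified DeaD lifespan yeast strain shifted to restrictive glucose medium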); settings: OD615, 48 h, at 10 µM, stronger effect = higher value
[11] = doxorubicin toxicity protection in MRP-1 cells – H69AR cells, CellTiter-Glo, duplicate, MRP-1 activator project, pilot screen (AID 807;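 active = viability increase at or above a cutoff of the median across tested compounds plus 3 SD, cut at about 8.5% in these data, passing the limit was not always enough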;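 note: compound pretreatment 18-22 h then 72 h combined with doxorubicin; 0% = doxorubicin alone and 100% = vehicle without doxorubicin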); settings: H69AR viability with doxorubicin, CellTiter-Glo luminescence; at 10 µM; stronger effect = higher value
[12] = viability of HCT116 without oncogenic beta-catenin – human colon tumor cells, pilot screen (AID 823;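 active = cell viability at or below a set limit in both duplicate runs, the limit being the all-compound median minus 4 SD, cut at about 23% in these data, passing the limit was not always enough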;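 note: 0% = wells killed by 20 µM Hyamine and 100% = untreated DMSO cell wells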); settings: HCT116 beta-catenin knockout viability, CellTiter-Glo, 60 h; at 10 µM; stronger effect = lower value
[13] = viability of PTEN-null HCT116 cells – cell-based, HCT116 clonal line, CellTiter-Glo, pilot screen (AID 824;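 active = viability at or below 27.92% in each of two runs, the all-compound median minus 4 SD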;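 note: 0% = 20 µM Hyamine control and 100% = vehicle cell control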); settings: HCT116 PTEN-deleted viability, 60 h, at 10 µM, stronger effect = lower value
[14] = RAM pathway blockade in budding yeast – dse1pr::URA3 reporter, 5-FOA selection, pilot screen (AID 869;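 active = inhibition over a set limit, the all-compound mean plus 3 SD, in both replicate runs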;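 note: 0% = DMSO wells with no growth and 100% = 10 µM 1-NA-PP1 with full growth; RAM network block rescues cells from 5-FOA so hits raise OD615 growth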); settings: S. cerevisiae dse1pr::URA3 5-FOA growth, OD615, 2 d; at 10 µM; stronger effect = higher value; strain carries analog-sensitive mutant Cbk1 kinase
[15] = RAM signaling pathway blockade in yeast – S. cerevisiae, Pdr1DBD-CYC8 efflux-inhibited sensitized strain, primary screen (AID 1298;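 active = RAM network inhibition above 8.4% in each of two replicates, 3 SD over the compound average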;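 note: 0% = DMSO untreated cells without growth and 100% = 10 µM 1-NA-PP1 full growth; higher means more yeast growth rescued from 5-FOA killing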); settings: S. cerevisiae cbk1-as DSE1-URA3 strain, 5-FOA growth OD615, 2 d; at 50 µM; stronger effect = higher value
[16] = H69AR cells + 2 uM doxorubicin, measured here: viability with 2 uM doxorubicin, stronger effect = lower value
[17] = H69AR cells, compound alone cytotoxicity

SMILES | viability [1] [%] | Her2 level [2] | viability [3] | viability [4] | viability [5] | differential viability (reversal) ([6]; H69AR cells + 2 uM doxorubicin) | viability [6, 16] [%] | viability [6, 17] [%] | inhibition [7] | inhibition [8] | growth inhibition [9] | growth inhibition [10] | viability increase [11] | viability [12] | viability [13] | inhibition [14] | RAM network inhibition [15]
O=P(O)(CCc1ccccc1)CN1CCCCC1 | 106 | 106% (inactive) | 106% (inactive) | 102% (inactive) | 95.5% (inactive) | 3.43% (inactive) | 92 | 95.5 | 7.97% (inactive) | -1.97% (inactive) | -2.51% (inactive) | -11.9% (inactive) | -0.92% (inactive) | 102% (inactive) | 98.8% (inactive) | 2% (inactive) | 1.24% (inactive)
CCC(Oc1ccccc1)C(=O)Nc1ccccc1OC (stereo not given) | 86 | 72.5% (inactive) | 86% (inactive) | 99.4% (inactive) | 97.4% (inactive) | 12.6% (inactive) | 84.8 | 97.4 | -6.35% (inactive) | 3.61% (inactive) | -1.92% (inactive) | 8.91% (inactive) | -3.52% (inactive) | 90% (inactive) | 87% (inactive) | 1.94% (inactive) | 5.73% (inactive)
CCC(C)NC(=O)c1cc(CC(C)C)on1 (stereo not given) | 84 | 111% (inactive) | 84% (inactive) | 95.5% (inactive) | 83.6% (inactive) | -11.1% (inactive) | 94.7 | 83.6 | -0.26% (inactive) | 18.3% (inactive) | -2.93% (inactive) | -0.685% (inactive) | 1.13% (inactive) | 102% (inactive) | 103% (inactive) | -0.07% (inactive) | 2.69% (inactive)
Cc1c(NC(=O)c2ccc(Br)o2)c(=O)n(-c2ccccc2)n1C | 91 | 96% (inactive) | 91% (inactive) | 89.2% (inactive) | 91.2% (inactive) | 5.07% (inactive) | 86.1 | 91.2 | -5.06% (inactive) | -1.67% (inactive) | -11.6% (inactive) | -4.15% (inactive) | 0.9% (inactive) | 97.7% (inactive) | 103% (inactive) | 1.59% (inactive) | 2.23% (inactive)
COc1cc(NC(=O)C2C3C=CC(C3)C2C(=O)O)c(OC)cc1Cl (stereo not given) | 86 | 95% (inactive) | 86% (inactive) | 98.4% (inactive) | 98.3% (inactive) | 4.4% (inactive) | 93.9 | 98.3 | -2.16% (inactive) | -3.61% (inactive) | -4.4% (inactive) | -20.4% (inactive) | -1.99% (inactive) | 101% (inactive) | 91.8% (inactive) | 2.7% (inactive) | 1.54% (inactive)
Cc1ccc(C)c2[nH]c(=O)c(CCNC(=O)c3ccc(S(=O)(=O)N(C)C)cc3)cc12 | 121 | 114% (inactive) | 121% (inactive) | 88.1% (inactive) | 82.3% (inactive) | -1.57% (inactive) | 83.9 | 82.3 | -4.13% (inactive) | -4% (inactive) | -2.9% (inactive) | -22.2% (inactive) | -4.33% (inactive) | 93.2% (inactive) | 81.5% (inactive) | 2.99% (inactive) | 3.23% (inactive)
CSc1nc2c(c(=O)n1C)SC(C)C2 (stereo not given) | 97 | 92.5% (inactive) | 97% (inactive) | 103% (inactive) | 90.8% (inactive) | -4.56% (inactive) | 95.4 | 90.8 | -5.87% (inactive) | -1.67% (inactive) | -6.38% (inactive) | -10.4% (inactive) | -2.62% (inactive) | 103% (inactive) | 93.5% (inactive) | 1.56% (inactive) | 5.01% (inactive)
O=C1C/C(=C/NCc2ccccc2)C(=O)N1 | 93 | 111% (inactive) | 93% (inactive) | 95.5% (inactive) | 97.2% (inactive) | -4.96% (inactive) | 102 | 97.2 | 2.08% (inactive) | -9% (inactive) | -6.49% (inactive) | 0.205% (inactive) | 0.43% (inactive) | 99.7% (inactive) | 102% (inactive) | 1.04% (inactive) | 2.77% (inactive)
Cc1cc(NS(=O)(=O)c2ccc(NC(=O)COc3ccccc3C(C)C)cc2)no1 | 98 | 90.5% (inactive) | 98% (inactive) | 80.9% (inactive) | 88.9% (inactive) | 1.26% (inactive) | 87.6 | 88.9 | -5.2% (inactive) | -3.33% (inactive) | -12% (inactive) | -18.1% (inactive) | -1.38% (inactive) | 93.6% (inactive) | 83.4% (inactive) | 2.17% (inactive) | 4.16% (inactive)
Cn1c(=O)c(=O)n(C)c2cc(S(=O)(=O)CCC(=O)N3CCOCC3)ccc21 | 88.5 | 84% (inactive) | 88.5% (inactive) | 106% (inactive) | 95% (inactive) | -6.71% (inactive) | 102 | 95 | -0.4% (inactive) | 12.5% (inactive) | -2.16% (inactive) | -4.52% (inactive) | -2.26% (inactive) | 103% (inactive) | 102% (inactive) | 0.99% (inactive) | 6.32% (inactive)
